Key:
Assay in all cases: universal protein binding microarray (PBM); transcription factors of Arabidopsis thaliana; high values mean tight binding
Conditions in all cases: protein: recombinant; tags: GST; chain copies: 2; dsDNA, one strand shown
[1] = target: T1, GST-ANAC092(1-176) (Arabidopsis thaliana, UniProt Q9FKA0 1-176)
T1 sequence: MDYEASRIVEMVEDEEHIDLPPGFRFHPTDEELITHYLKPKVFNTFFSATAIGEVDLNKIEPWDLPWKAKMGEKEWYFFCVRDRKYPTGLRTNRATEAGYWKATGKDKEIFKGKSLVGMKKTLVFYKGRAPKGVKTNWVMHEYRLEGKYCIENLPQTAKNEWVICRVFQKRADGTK
In short: (§1)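 Binding is expressed as the normalised enrichment score (E-score). Proteins carrying a GST tag, whether NAC-domain, full-length or DNA-binding-domain forms, were induced in cells, and zinc acetate was added for zinc-finger proteins. After purification on glutathione–Sepharose 4B and quantification by A280 or anti-GST western blot, each was applied in duplicate at 200 to 500 nM final to custom all-10-mer Agilent 4 × 180K arrays made double-stranded by primer extension. Gapped and ungapped 8-mers were scored.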

[2] = target: GST-NTL6(1-168) (Arabidopsis thaliana, UniProt Q9SCK6 1-168)
Chain of GST-NTL6(1-168) (Q9SCK6 1-168): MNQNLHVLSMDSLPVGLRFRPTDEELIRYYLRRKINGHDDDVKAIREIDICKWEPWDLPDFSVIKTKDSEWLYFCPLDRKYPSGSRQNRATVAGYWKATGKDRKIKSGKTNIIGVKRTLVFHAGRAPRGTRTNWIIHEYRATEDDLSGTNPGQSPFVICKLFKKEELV
In short: as §1

[3] = target: T2, GST-ANAC019 NAC domain (Arabidopsis thaliana, UniProt Q9C932 14-162)
T2 sequence: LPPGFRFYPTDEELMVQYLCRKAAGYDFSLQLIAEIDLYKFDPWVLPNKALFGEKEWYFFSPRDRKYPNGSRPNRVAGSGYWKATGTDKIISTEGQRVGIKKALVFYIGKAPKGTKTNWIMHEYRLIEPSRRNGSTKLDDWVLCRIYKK
In short: as §1

[4] = target: T3, GST-NAP(1-166) (Arabidopsis thaliana, UniProt O49255 1-166)
T3 sequence: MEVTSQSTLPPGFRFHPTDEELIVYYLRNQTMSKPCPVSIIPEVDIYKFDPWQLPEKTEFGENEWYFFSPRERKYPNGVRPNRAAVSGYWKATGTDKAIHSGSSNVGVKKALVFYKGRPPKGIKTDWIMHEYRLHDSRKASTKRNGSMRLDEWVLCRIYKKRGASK
In short: as §1

[5] = target: T4, GST-NST2(1-184) (Arabidopsis thaliana, UniProt Q9M274 1-184)
T4 sequence: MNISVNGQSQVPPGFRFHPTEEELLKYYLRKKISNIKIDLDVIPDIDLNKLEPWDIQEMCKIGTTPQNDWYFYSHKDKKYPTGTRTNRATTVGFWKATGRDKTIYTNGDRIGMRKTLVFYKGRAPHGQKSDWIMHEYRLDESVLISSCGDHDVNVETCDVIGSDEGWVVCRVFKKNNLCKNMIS
In short: as §1

[6] = target: T5, GST-NTL8 NAC domain (Arabidopsis thaliana, UniProt Q9XIN7 14-156)
T5 sequence: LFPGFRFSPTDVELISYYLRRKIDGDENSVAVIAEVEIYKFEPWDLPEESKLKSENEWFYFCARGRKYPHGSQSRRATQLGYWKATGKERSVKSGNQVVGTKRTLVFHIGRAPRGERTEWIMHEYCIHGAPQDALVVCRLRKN
In short: as §1

[7] = target: T6, GST-SND1(1-203) (Arabidopsis thaliana, UniProt Q9LPI7 1-203)
T6 sequence: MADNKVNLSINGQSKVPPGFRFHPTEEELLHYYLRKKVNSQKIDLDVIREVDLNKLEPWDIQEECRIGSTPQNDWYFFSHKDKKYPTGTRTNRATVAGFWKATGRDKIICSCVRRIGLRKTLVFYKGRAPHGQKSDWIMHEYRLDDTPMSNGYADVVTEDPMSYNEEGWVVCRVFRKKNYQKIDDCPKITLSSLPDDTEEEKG
In short: as §1

[8] = target: T7, GST-VND3 NAC domain (Arabidopsis thaliana, UniProt Q9FH59 12-162)
T7 sequence: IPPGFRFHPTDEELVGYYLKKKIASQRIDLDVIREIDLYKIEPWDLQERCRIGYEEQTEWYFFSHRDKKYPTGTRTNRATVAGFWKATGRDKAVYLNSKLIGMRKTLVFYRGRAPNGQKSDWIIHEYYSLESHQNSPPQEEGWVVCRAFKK
In short: as §1

[9] = target: T8, GST-VND7 NAC domain (Arabidopsis thaliana, UniProt Q9C8W9 9-158)
T8 sequence: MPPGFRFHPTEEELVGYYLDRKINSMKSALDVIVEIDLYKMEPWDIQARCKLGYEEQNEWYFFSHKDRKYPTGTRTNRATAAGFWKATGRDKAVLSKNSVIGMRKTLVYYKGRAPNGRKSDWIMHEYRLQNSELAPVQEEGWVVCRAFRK
In short: as §1

[10] = target: T9, GST-ANAC055(1-171) (Arabidopsis thaliana, UniProt Q9LDY8 1-171)
T9 sequence: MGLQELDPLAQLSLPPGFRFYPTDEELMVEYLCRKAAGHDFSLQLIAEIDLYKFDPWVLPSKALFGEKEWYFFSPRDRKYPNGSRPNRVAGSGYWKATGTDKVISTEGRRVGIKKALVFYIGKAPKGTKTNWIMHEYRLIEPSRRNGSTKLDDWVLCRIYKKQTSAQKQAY
In short: as §1

[11] = target: T10, GST-ATAF1 NAC domain (Arabidopsis thaliana, UniProt Q39013 7-158)
T10 sequence: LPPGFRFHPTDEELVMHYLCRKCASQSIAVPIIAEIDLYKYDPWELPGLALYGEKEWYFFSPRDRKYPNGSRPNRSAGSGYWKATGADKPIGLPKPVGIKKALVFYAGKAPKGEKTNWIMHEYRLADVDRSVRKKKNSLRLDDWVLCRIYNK
In short: as §1

[12] = target: T11, GST-ANAC092(1-285) full length (Arabidopsis thaliana, UniProt Q9FKA0 1-285)
T11 sequence: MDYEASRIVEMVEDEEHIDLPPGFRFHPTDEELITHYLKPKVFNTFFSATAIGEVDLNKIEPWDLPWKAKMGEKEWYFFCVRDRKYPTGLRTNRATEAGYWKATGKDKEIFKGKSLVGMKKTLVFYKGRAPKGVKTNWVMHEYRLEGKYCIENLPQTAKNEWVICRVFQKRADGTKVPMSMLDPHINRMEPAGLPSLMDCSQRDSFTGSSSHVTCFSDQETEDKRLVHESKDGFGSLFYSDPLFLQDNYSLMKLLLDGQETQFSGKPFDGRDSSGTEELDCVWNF
In short: as §1

Row | Sequence | binding signal [1] [E-score] | binding signal [2] [E-score] | binding signal [3] [E-score] | binding signal [4] [E-score] | binding signal [5] [E-score] | binding signal [6] [E-score] | binding signal [7] [E-score] | binding signal [8] [E-score] | binding signal [9] [E-score] | binding signal [10] [E-score] | binding signal [11] [E-score] | binding signal [12] [E-score]
1 | AGGGTAAG | 0.0785 | 0.245 | 0.0566 | 0.0509 | 0.0565 | 0.429 | 0.111 | 0.0682 | 0.0597 | – | – | –
2 | TTAAGTAA | 0.236 | 0.48 | 0.198 | – | 0.258 | 0.34 | 0.403 | 0.17 | 0.135 | 0.0996 | 0.168 | 0.3
3 | GCAAGCAA | 0.367 | 0.26 | 0.167 | – | 0.28 | 0.0916 | 0.4 | 0.0906 | 0.216 | 0.0669 | – | 0.42
4 | ATAGCGTA | 0.437 | 0.0935 | – | 0.128 | 0.355 | – | 0.476 | 0.137 | 0.254 | 0.136 | 0.165 | 0.438
5 | AAGCAAAC | 0.331 | 0.359 | – | 0.119 | 0.31 | 0.336 | 0.401 | 0.181 | 0.206 | 0.194 | 0.137 | 0.355
6 | TAAGAAAA | 0.215 | 0.454 | – | – | 0.235 | 0.216 | 0.301 | 0.137 | 0.181 | 0.129 | 0.193 | 0.269
7 | ACGCTACA | 0.27 | 0.051 | – | 0.0555 | 0.249 | – | 0.402 | 0.101 | 0.0811 | 0.0711 | 0.0647 | 0.404
8 | AAGCAACC | 0.425 | 0.329 | – | – | 0.349 | 0.301 | 0.479 | 0.114 | 0.136 | 0.0668 | 0.0659 | 0.453
